Test results as given in PMC4336329 (PLoS ONE, 2015).
Among all 310,000 compounds or so, about 14,000 (4.5%) showed an effect of 50% or more. The effect is printed as a negative number. Only a selection was taken, and strong results are over-represented in it overall.

molecular target: human ether-à-go-go-related gene (hERG) potassium channel (human, UniProt Q12809); test: primary screen, population patch clamp on CHO cells stably expressing hERG; higher = less effect of the substance
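Also: peak tail current of the secondary pulse compared with the same well before compound.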

Chain of human ether-à-go-go-related gene (hERG) potassium channel (Q12809 whole entry, looked up): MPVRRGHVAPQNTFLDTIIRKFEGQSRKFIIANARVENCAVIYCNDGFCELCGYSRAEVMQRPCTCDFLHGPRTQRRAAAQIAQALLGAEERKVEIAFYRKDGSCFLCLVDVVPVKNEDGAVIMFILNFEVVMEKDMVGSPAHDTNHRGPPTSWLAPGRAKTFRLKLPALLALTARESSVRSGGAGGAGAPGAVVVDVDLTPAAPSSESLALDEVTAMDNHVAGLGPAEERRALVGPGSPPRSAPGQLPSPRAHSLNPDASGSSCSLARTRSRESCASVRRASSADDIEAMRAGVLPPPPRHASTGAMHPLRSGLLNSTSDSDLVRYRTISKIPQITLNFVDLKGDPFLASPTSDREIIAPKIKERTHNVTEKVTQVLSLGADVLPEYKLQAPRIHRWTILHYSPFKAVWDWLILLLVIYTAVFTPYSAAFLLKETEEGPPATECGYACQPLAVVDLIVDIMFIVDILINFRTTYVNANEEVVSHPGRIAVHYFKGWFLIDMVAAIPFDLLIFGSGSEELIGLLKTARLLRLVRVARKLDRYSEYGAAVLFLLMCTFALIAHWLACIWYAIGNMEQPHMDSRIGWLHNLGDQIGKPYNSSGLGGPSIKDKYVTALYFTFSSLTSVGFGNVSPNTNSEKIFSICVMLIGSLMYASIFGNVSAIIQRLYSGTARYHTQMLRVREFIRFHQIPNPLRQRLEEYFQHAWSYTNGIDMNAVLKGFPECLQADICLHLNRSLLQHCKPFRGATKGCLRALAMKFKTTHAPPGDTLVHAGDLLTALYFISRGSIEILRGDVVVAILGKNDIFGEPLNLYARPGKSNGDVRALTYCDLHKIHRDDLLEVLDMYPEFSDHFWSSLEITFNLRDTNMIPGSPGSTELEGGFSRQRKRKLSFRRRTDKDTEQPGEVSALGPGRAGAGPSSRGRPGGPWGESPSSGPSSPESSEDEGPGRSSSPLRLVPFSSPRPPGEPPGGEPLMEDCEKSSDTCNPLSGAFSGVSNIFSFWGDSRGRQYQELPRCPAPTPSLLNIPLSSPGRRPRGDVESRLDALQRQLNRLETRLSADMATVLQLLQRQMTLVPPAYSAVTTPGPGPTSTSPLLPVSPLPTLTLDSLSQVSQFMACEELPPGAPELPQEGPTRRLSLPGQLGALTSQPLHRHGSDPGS

Row | SMILES | hERG current change (%, negative = inhibition) at 10uM [%]
1 | Cc1ccccc1C(=O)N1CCN(c2ncnc3c2cnn3-c2ccccc2)CC1 | -9.76
2 | O=C(NCc1ccc(F)cc1)c1c2c(nc3ccccc13)CCC2 | -21.1
3 | O=C(O)CCC(=O)NNC(=O)c1cccc(Br)c1 | -0.791
4 | Cc1ccc(NC(=O)COC(=O)CNC(=O)c2cccc([N+](=O)[O-])c2)cc1S(=O)(=O)N1CCCCCC1 | -49.1
5 | COc1ccc(O)c(CN2CCCC(C(=O)c3ccccc3SC)C2)c1 (stereo not shown) | -30.9
6 | Cc1sc2ncnc(N3CCOCC3)c2c1C | -13.7
7 | O=C(NCCCn1ccnc1)c1nn2c(C(F)(F)F)cc(-c3ccccc3)nc2c1Cl | -29.6
8 | O=C(Nc1ccccc1F)Nc1ccc([N+](=O)[O-])cc1Cl | 18.4
9 | CC(=O)Nc1ccccc1C(=O)OCC(=O)c1ccccc1Cl | -12
10 | CCOC(=O)C1CCN(S(=O)(=O)c2ccc3c(c2)N(C(C)=O)CCO3)CC1 | -67.2
11 | Cc1ccc(-n2ncc3c2CCCC3NC(=O)CCc2cnn(C)c2)cc1C (stereo not shown) | 7.27
12 | CC1CN(C(=O)CS(=O)(=O)Cc2ccccc2)CC(C)O1 (stereo not shown) | 17.1
13 | COc1ccc(Cl)cc1NC(=O)CN1CCC(NC(=O)C2CC2)CC1 | -52
14 | CCc1ccccc1NC(=O)CN(C)S(=O)(=O)c1ccc(-c2ccc(=O)[nH]n2)s1 | -74.8
15 | Cc1ccc(-n2nc3c(N4CCC(C(=O)N5CCCCCC5)CC4)nnc(C)c3c2C)cc1 | -68.7
16 | O=C(O)CN1C(=O)Nc2ccc(Br)cc2C1c1ccccc1 (stereo not shown) | -3.51
17 | O=C(Nc1ccccc1Cl)C1CCN(S(=O)(=O)c2cccc3nonc23)CC1 | 16
18 | N#CCCS(=O)(=O)c1nnnn1-c1ccccc1 | -18.7
19 | COc1cccc(C(=O)OCCN2C(=O)c3ccccc3C2=O)c1OC | 4.5
20 | CCOC(=O)C1SC2(C(F)(F)C(F)F)CC1(O)c1c(c(OC)c3occc3c1OC)O2 (stereo not shown) | -3.47
21 | CCc1ccc2[nH]c(=O)c(CN(Cc3ccccc3OC)C(=O)Nc3ccccc3OC)cc2c1 | 3.47
22 | C/C=C(/C)C(=O)O[C@@H]1[C@H](OC(C)=O)c2c(ccc3ccc(=O)oc23)OC1(C)C | -36
23 | CC1CCN(C(=O)c2ccc(Br)c(S(=O)(=O)N3CCOCC3)c2)CC1 | -3.74
24 | COC(=O)C1CCN(Cc2ccc(C)cc2)CC1 | -22.2

Row | SMILES | hERG current change (%, negative = inhibition) at 10uM [%]
25 | COc1ccc(OC)c(-c2cc(C(=O)NCCN3CCOCC3)no2)c1 | -5
26 | COc1ccc(Cc2nnc(NS(C)(=O)=O)s2)cc1 | 3.9
27 | Cc1cccc(N(Cc2cc3cc(C)ccc3[nH]c2=O)C(=O)c2cccs2)c1 | 5.95
28 | CSc1ccc(CCNC(=O)c2cc(-c3ccccc3)c(N3CCOCC3)s2)cc1 | -1.02
29 | COc1ccc(N(CC(=O)NCc2ccccc2OC)S(=O)(=O)c2ccccc2[N+](=O)[O-])c(OC)c1 | 3.17
30 | COC(=O)c1cccc(Nc2ncnc3ccc(C)cc23)c1 | -20.9
31 | CCCN(CCC)Cc1cc(=O)oc2cc3c(cc12)CCC3 | -9.37
32 | O=C(CCN1CCN(Cc2ccccc2)CC1)Nc1cccc(Cl)c1 | -70.6
33 | CN(C)CCn1c(=N)n(CC(O)c2ccc(Cl)c(Cl)c2)c2ccccc21.Cl (stereo not shown) | -66.1
34 | O=C(CSc1nnc(SCc2ccc(F)cc2)s1)Nc1ccc(C(=O)O)cc1 | 18.6
35 | Cc1ccc(NC(=O)c2ccc([N+](=O)[O-])cc2)cc1S(=O)(=O)N(C)C | -39.6
36 | O=C(CN1C(=O)NC2(CCCCC2)C1=O)N1CCN(S(=O)(=O)c2cccc(F)c2)CC1 | -61.8
37 | N#Cc1c(N)nc2c(c1-c1ccncc1)CCCCC2 | -12.3
38 | CCOc1ccc(Nc2cc(C)nc(N3CCOCC3)n2)cc1 | 0.875
39 | O=C(N/N=C(\c1ccccc1)c1ccccn1)c1cccc([N+](=O)[O-])c1 | -65.6
40 | CN(CC(=O)NCc1ccc(F)cc1)Cc1ccc(Br)cc1 | -35.5
41 | CSc1ncc(OCc2ccccc2)c(=O)[nH]1 | 8.39
42 | Cc1ccc(C)c(C(=O)Nc2nc3ccccc3[nH]2)c1 | 25.9
43 | Cc1ccc(-n2ncc3c2CC(C)(C)CC3NC(=O)CCc2ccc(=O)[nH]n2)cc1 (stereo not shown) | -11.2
44 | COc1ccc(C(=O)c2coc3ccc(O)cc23)cc1 | 7.61
45 | O=C(CSc1nnc(-c2ccc(S(=O)(=O)N3CCCC3)cc2)o1)NCc1ccco1 | -7.57
46 | COc1ccc(CCNC(=O)C2CCN(S(=O)(=O)c3ccc4nc5c(c(C(=O)O)c4c3)CCCC5)CC2)cc1OC | 1.65
47 | CCCn1cc(CN2CCC(n3nccc3NC(=O)c3ccc4c(c3)OCO4)CC2)c(C)n1 | -5.62
48 | O=C(CCN1CCN(C/C=C/c2ccccc2)CC1)Nc1ccccc1F.O=C(O)C(=O)O | -75.1

Row | SMILES | hERG current change (%, negative = inhibition) at 10uM [%]
49 | Cc1ccc(-n2c(=O)[nH]cc(C(=O)Nc3ccc4c(c3)OCCO4)c2=O)cc1 | 18.3
50 | COc1cccc(OC)c1OCCCN1CCOCC1 | 4.22
51 | COc1cccc(-c2cc(C(=O)NCCCn3ccnc3)c3ccccc3n2)c1 | -71.8
52 | O=C(CN1C(=O)NC2(CCCCCCC2)C1=O)NCc1cccs1 | 7.8
53 | Cc1ccc(CN(C)CC(=O)NC(C)c2ccccc2)cc1 (stereo not shown) | -16
54 | CCc1cc(=O)oc2cc(OC(C)C(=O)NCc3ccccn3)ccc12 (stereo not shown) | 14.4
55 | CC1(C)CC2CC(C)(CN2C(=O)COC(=O)CNC(=O)c2ccc(Cl)c(Cl)c2)C1 (stereo not shown) | -20.9
56 | O=C(CN1CCN(C(=O)c2ccco2)CC1)Nc1ccccc1 | -13.9
57 | CN1CCc2[nH]c3ccc(C(=O)NN)cc3c2C1 | 5.22
58 | O=S(=O)(c1cccc(-c2cn3cc(Cl)ccc3n2)c1)N1CCOCC1 | -23.1
59 | COCCOC(=O)c1c(N)n(CCCN2CCOCC2)c2nc3ccccc3nc12 | -53.3
60 | CCn1c(SCC(=O)Nc2cccc(OC)c2)nc2ccccc2c1=O | -47.1
61 | O=C(/C=C/c1ccc2ccccc2n1)N1CCN(c2ccccc2)CC1 | -52.1
62 | COc1cc(/C=C/C(=O)O)cc(S(=O)(=O)Nc2ccc3cn[nH]c3c2)c1OC | 9.74
63 | CCOCCCNC(=O)CN1CCN(Cc2ccccc2C)C1=O | -5.69
64 | Cn1cc(CN2CCCC(CO)(Cc3cccc(Cl)c3)C2)cn1 (stereo not shown) | -17.1
65 | O=C(c1ccoc1)N1CCCC(N2CCN(c3cccc(C(F)(F)F)c3)CC2)C1 (stereo not shown) | -55.5
66 | c1ccc(Cn2nnc3c(N4CCc5ccccc5C4)ncnc32)cc1 | -21.5
67 | CCC1CCC/C1=N\NC(=O)c1ccccc1Cl (stereo not shown) | 19.2
68 | CCCCOc1ccc(C2=CSC3=NCCN23)cc1[N+](=O)[O-] | -71
69 | CS(=O)(=O)Nc1ccccc1C(=O)NCc1ccco1 | -2.03
70 | CCN(CC(=O)NCc1ccc(Cl)cc1)C(=O)C(C)Sc1ccccc1 (stereo not shown) | -33.8
71 | O=C(CN(Cc1ccco1)C(=O)CNS(=O)(=O)c1ccc(F)cc1)NCc1ccco1 | -8.87
72 | CC(C)n1cnnc1SCC(=O)NCC(=O)Nc1ccc(F)cc1 | 11.2

Row | SMILES | hERG current change (%, negative = inhibition) at 10uM [%]
73 | CCN1CCN(Cc2nc3ccc([N+](=O)[O-])cc3c(=O)n2-c2ccc(OC)cc2OC)CC1 | -52
74 | Cc1cccc2sc(N3CCN(C(=O)c4cccs4)CC3)nc12 | -9.51
75 | O=C(CN(Cc1ccc(Br)cc1)S(=O)(=O)c1ccccc1)NCc1ccccn1 | -42
76 | COc1ccc(/C=N/NC(=O)CC(=O)NCc2cccnc2)c(OC)c1 | 4.71
77 | COc1ccc(C(CNC(=O)COc2c(C)cc(C)cc2C)N2CCOCC2)cc1 (stereo not shown) | -12.1
78 | Cc1ccc2nc(N3CCN(C(=O)c4ccc(F)cc4)CC3)c(C#N)cc2c1 | -73.6
79 | O=C(NCc1cccs1)c1cc(-c2ccccc2)nn1CC1CC(c2cccnc2)=NO1 (stereo not shown) | -51.8
80 | CCOc1ccccc1-n1c(SCC(=O)NC2CCCC2)nnc1-c1ccoc1C | -24
81 | COc1ccc(CN(C)CC(=O)N(C)CC(=O)Nc2ccccc2Br)cc1F | -39.1
82 | COc1cccc(CN2CCC(C(=O)N3CCN(c4ccccc4F)CC3)CC2)c1OC.O=C(O)C(=O)O | -10.2
83 | CCN(CC)C(=O)CSC1=Nc2ccccc2C2=NC(c3ccccc3)C(=O)N12 (stereo not shown) | -46.4
84 | COc1cc(NC(=O)CN2C3CCC2CC(O)(c2cccnc2)C3)cc(OC)c1 (stereo not shown) | -60.9
85 | CCOC(=O)c1ccc(-n2c(CN3CCOCC3)nc3ccc([N+](=O)[O-])cc3c2=O)cc1 | 1.65
86 | CCOc1cc(CN2CCCCC2)ccc1OC | -8.28
87 | CC1=CC(C)C2(COC(=O)Nc3ccccc3)COC(C)C1C2C (stereo not shown) | -3.03
88 | CC(=O)Nc1nc2c(c3c1c(=O)oc1ccccc13)CCCCC2 | -7.1
89 | Cc1occc1-c1nnc(SCC(=O)N2CCN(c3ccc(F)cc3)CC2)n1C | -58.5
90 | COc1cc(CNCc2ccccn2)ccc1OCc1ccccc1Cl.Cl | -58.3
91 | COc1ccccc1C(=O)NCc1ccco1 | 9.61
92 | CCOC(=O)N1CCC(NC(=O)c2cccn3c(=O)c4cc(Br)ccc4nc23)CC1 | 3.69
93 | CCCCN(C)C(=O)c1cc2cc3cc(OC)ccc3nc2o1 | -30.8
94 | O=C(CSc1nncc(=O)[nH]1)NC1CCCCC1 | 27
